Results published in PubChem BioAssay (EPA / NIEHS).
Records with an inconclusive call do not appear. The source made the active and inactive calls. How the source made its calls, unless noted: active means hit-call score of the fitted dose curve at least 0.9, where 1 is the maximum; inconclusive means response in the unintended direction; inactive means score below 0.9.

Experiments:
[1] = target: human RAR-related Orphan Receptor gamma (RORg), RORC (gene 6097) (UniProt P51449); test: ATG_RORg_TRANS: Attagene TRANS-FACTORIAL HepG2 Assay for human RAR-related Orphan Receptor gamma (RORg) (AID 2283011);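 on AC50: potency for induction of reporter transcripts above DMSO so activators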
Chain of human RAR-related Orphan Receptor gamma (RORg), RORC (gene 6097) (P51449 whole entry, looked up, the tested form may be a part): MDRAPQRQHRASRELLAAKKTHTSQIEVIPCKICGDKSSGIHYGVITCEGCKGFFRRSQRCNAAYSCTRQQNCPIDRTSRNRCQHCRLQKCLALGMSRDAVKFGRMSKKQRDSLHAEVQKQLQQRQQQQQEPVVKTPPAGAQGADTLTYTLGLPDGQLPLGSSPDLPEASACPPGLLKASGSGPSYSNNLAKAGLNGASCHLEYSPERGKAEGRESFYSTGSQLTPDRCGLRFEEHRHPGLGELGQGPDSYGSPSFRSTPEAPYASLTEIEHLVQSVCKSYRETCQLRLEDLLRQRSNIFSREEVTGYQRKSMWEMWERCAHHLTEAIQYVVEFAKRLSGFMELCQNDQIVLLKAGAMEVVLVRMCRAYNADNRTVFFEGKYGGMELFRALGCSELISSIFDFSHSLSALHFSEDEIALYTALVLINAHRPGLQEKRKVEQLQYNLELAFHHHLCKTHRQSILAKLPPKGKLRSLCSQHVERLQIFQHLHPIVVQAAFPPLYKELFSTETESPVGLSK
How it was run: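 First, HepG2 liver cells were transfected with GAL4-UAS-driven reporter constructs and the RORg-Gal4 fusion. Next, they were treated with chemical for 24 h. Finally, reporter mRNA was quantified by RT-PCR and capillary electrophoresis, with upward activity fitted against DMSO.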

[2] = target: Retinoic acid receptor RXR-alpha (Homo sapiens) (UniProt P19793); test: ATG_RXRa_TRANS: Attagene TRANS-FACTORIAL HepG2 Assay for human Retinoid X Receptor alpha (RXRa) (AID 2283012)
Chain of Retinoic acid receptor RXR-alpha (Homo sapiens) (P19793 whole entry, looked up, the tested form may be a part): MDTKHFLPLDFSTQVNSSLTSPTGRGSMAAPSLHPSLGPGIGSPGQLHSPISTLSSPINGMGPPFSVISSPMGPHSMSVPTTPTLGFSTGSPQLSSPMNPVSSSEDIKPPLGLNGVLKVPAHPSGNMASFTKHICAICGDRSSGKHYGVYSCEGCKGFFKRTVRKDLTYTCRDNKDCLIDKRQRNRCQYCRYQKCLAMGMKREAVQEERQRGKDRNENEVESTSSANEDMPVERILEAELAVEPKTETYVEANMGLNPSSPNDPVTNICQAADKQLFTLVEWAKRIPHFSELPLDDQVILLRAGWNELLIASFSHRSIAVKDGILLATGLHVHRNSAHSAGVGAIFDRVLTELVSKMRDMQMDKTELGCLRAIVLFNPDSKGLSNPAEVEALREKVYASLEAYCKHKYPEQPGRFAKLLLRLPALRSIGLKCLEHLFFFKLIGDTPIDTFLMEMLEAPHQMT
How it was run: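 HepG2 cells transiently transfected with GAL4-UAS reporter units and chimeric RXRa-Gal4 protein, treated 24 h. Reporter mRNA measured by RT-PCR, fluorescent labelling, HpaI digestion and capillary electrophoresis. Induction fitted against DMSO.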

[3] = target: human Retinoid X Receptor beta (RXRb), RXRB (gene 6257) (UniProt P28702); test: ATG_RXRb_TRANS: Attagene TRANS-FACTORIAL HepG2 Assay for human Retinoid X Receptor beta (RXRb) (AID 2283013)
Chain of human Retinoid X Receptor beta (RXRb), RXRB (gene 6257) (P28702 whole entry, looked up, the tested form may be a part): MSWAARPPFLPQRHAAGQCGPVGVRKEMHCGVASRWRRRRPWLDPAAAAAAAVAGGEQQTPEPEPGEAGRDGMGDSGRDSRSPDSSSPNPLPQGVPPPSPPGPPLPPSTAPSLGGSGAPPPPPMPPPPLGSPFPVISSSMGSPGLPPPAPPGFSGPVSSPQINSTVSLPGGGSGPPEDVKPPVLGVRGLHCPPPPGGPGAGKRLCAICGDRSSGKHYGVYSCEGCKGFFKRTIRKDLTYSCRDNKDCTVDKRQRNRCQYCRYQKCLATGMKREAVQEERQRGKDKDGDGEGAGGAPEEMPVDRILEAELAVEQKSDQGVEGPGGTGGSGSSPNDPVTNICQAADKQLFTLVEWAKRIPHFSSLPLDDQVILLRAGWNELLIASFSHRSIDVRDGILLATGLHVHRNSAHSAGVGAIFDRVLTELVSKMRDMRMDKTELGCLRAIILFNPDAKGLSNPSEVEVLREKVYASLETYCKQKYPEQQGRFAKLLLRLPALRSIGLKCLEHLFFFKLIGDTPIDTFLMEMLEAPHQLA
How it was run: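 HepG2 cells were transiently transfected with multiplexed GAL4-UAS reporters and a chimeric RXRb-Gal4 construct, then exposed for 24 h. Reporter mRNA was quantified by RT-PCR, FAM labeling, HpaI digestion and capillary electrophoresis; gain of signal was scored against DMSO.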

[4] = target: human Thyroid Receptor alpha (THRa1), THRA (gene 7067) (UniProt P10827); test: ATG_THRa1_TRANS: Attagene TRANS-FACTORIAL HepG2 Assay for human Thyroid Receptor alpha (THRa1) (AID 2283014)
Chain of human Thyroid Receptor alpha (THRa1), THRA (gene 7067) (P10827 whole entry, looked up, the tested form may be a part): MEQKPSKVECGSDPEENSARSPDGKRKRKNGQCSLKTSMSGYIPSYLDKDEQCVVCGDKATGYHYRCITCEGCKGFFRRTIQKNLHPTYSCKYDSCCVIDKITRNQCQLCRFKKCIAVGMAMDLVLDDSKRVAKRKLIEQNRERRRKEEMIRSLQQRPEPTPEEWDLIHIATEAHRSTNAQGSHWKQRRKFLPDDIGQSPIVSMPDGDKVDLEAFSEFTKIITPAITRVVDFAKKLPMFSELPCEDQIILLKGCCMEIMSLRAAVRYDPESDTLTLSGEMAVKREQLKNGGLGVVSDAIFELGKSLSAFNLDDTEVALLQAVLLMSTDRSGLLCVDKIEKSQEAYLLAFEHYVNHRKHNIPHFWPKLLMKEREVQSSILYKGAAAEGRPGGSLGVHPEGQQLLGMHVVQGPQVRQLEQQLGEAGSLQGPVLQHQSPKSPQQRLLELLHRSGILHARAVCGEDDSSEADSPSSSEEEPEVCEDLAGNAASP
How it was run: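 Reporter transcript induction, read by capillary electrophoresis of 6-FAM-labelled RT-PCR products, reflects activity of a transfected THRa1-Gal4 fusion in HepG2 liver cells. Cells were dosed for 24 h; activity was fitted in the positive direction against DMSO.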

[5] = read-out: E-selectin (Homo sapiens) (UniProt P16581); test: BSK_3C_Eselectin: BioMAP Diversity Plus: 3C Assay for Eselectin Biomarker Activity (AID 2283015; active means hit-call score of the fitted dose curve at least 0.9, where 1 is the maximum; inactive means score below 0.9); conditions: primary human endothelial cells (HUVEC); actives raise or lower the signal
How it was run: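 ELISA read-out of E-selectin on endothelial monolayers after 24 h chemical treatment. Human umbilical vein primary cells served as the system, with DMSO defining baseline activity for bidirectional fitting.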

[6] = read-out: Interleukin-1 alpha (IL1a), IL1A (gene 3552); test: BSK_BE3C_IL1a: BioMAP Diversity Plus: BE3C Assay for Interleukin-1 alpha (IL1a) Biomarker Activity (AID 2283016; active means hit-call score of the fitted dose curve at least 0.9, where 1 is the maximum; inactive means score below 0.9); conditions: primary human bronchial epithelial cells; actives raise or lower the signal
How it was run: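 Human primary bronchial epithelial cells, 24 h chemical exposure; IL-1a quantified by ELISA, fitted bidirectionally against DMSO. Cytotoxicity assessed in parallel by SRB total-protein staining at the time of measurement.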

[7] = read-out: Monocyte Chemoattractant Protein-1 (MCP1), CCL2 (gene 6347); test: BSK_4H_MCP1: BioMAP Diversity Plus: 4H Assay for Monocyte Chemoattractant Protein-1 (MCP1) Biomarker Activity (AID 2283018; active means hit-call score of the fitted dose curve at least 0.9, where 1 is the maximum; inactive means score below 0.9); conditions: primary human endothelial cells (HUVEC); actives raise or lower the signal
How it was run: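 Human umbilical vein endothelial cells (4H system) exposed to chemicals for 24 h in 96-well format. MCP-1 measured by ELISA; bidirectional fitting against DMSO, with SRB total-protein staining in parallel cultures for cytotoxicity.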

[8] = read-out: Human Leukocyte Antigen - DR isotype (HLADR), HLA-DRA (gene 3122); test: BSK_3C_HLADR: BioMAP Diversity Plus: 3C Assay for Human Leukocyte Antigen - DR isotype (HLADR) Biomarker Activity (AID 2283019; active means hit-call score of the fitted dose curve at least 0.9, where 1 is the maximum; inactive means score below 0.9;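 further: ELISA of cell-surface HLA-DR on HUVEC 24 h after dosing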); conditions: primary human endothelial cells (HUVEC); actives raise or lower the signal
How it was run: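 ELISA readout of surface HLA-DR on human umbilical vein endothelium, taken 24 h after chemical treatment. Gain- and loss-of-signal were both fitted relative to DMSO.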

[9] = read-out: Interleukin-8 (IL8), CXCL8 (gene 3576); test: BSK_3C_IL8: BioMAP Diversity Plus: 3C Assay for Interleukin-8 (IL8) Biomarker Activity (AID 2283020; active means hit-call score of the fitted dose curve at least 0.9, where 1 is the maximum; inactive means score below 0.9); conditions: primary human endothelial cells (HUVEC); actives raise or lower the signal
How it was run: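 Primary human umbilical vein endothelial cells were dosed for 24 h. IL-8 was quantified by ELISA and fitted bidirectionally against DMSO. Cytotoxicity was assessed in parallel cultures by SRB staining at 560 nm.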

[10] = read-out: Monokine induced gamma interferon (MIG), CXCL9 (gene 4283); test: BSK_3C_MIG: BioMAP Diversity Plus: 3C Assay for Monokine induced gamma interferon (MIG) Biomarker Activity (AID 2283021; active means hit-call score of the fitted dose curve at least 0.9, where 1 is the maximum; inactive means score below 0.9); conditions: primary human endothelial cells (HUVEC); actives raise or lower the signal
How it was run: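 HUVEC primary endothelial cultures dosed with chemical; MIG quantified by ELISA at 24 h. Data fitted bidirectionally against DMSO control, with parallel SRB total-protein staining for cytotoxicity.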

[11] = target: human Vitamin D Receptor (VDR), VDR (gene 7421) (UniProt P11473); test: ATG_VDR_TRANS: Attagene TRANS-FACTORIAL HepG2 Assay for human Vitamin D Receptor (VDR) (AID 2283022)
Chain of human Vitamin D Receptor (VDR), VDR (gene 7421) (P11473 whole entry, looked up, the tested form may be a part): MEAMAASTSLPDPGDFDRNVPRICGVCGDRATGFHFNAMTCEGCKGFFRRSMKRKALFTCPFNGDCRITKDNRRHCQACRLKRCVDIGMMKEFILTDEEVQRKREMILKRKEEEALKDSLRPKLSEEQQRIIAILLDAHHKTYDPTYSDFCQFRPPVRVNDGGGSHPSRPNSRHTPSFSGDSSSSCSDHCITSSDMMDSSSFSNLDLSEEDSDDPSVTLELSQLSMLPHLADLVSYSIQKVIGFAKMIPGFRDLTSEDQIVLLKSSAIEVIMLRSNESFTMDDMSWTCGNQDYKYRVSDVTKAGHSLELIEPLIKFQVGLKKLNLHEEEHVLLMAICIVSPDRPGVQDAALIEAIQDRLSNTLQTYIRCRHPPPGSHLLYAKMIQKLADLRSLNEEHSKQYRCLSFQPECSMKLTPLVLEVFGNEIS
How it was run: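 Steps: transfect HepG2 with GAL4-UAS-driven reporter constructs; dose compounds 24 h; isolate RNA, reverse-transcribe, PCR-amplify with 6-FAM-labelled primer extension and HpaI digestion; quantify fragments by capillary electrophoresis relative to DMSO.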

[12] = BSK_3C_SRB: Viability Assessment in the BioMAP Diversity Plus: 3C Assay (AID 2283023; active means hit-call score of the fitted dose curve at least 0.9, where 1 is the maximum; inactive means score below 0.9;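 further: cells read 24 h after compound dosing; fitted both ways against DMSO so a hit may be signal rise or drop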); conditions: primary human endothelial cells (HUVEC)
How it was run: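 Absorbance at 560 nm of sulforhodamine B-stained (0.1%) total protein served as a cytotoxicity readout in human umbilical vein endothelial cells, 24 h after chemical treatment. Signal was fitted bidirectionally relative to DMSO.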

[13] = read-out: Matrix Metallopeptidase 1 (MMP1), MMP1 (gene 4312); test: BSK_BE3C_MMP1: BioMAP Diversity Plus: BE3C Assay for Matrix Metallopeptidase 1 (MMP1) Biomarker Activity (AID 2283024; active means hit-call score of the fitted dose curve at least 0.9, where 1 is the maximum; inactive means score below 0.9); conditions: primary human bronchial epithelial cells; actives raise or lower the signal
How it was run: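 Human primary bronchial epithelial cells (BE3C system) dosed for 24 h; MMP-1 quantified by ELISA. Bidirectional fit against DMSO; cytotoxicity tracked in parallel cultures by SRB total-protein staining.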

[14] = BSK_3C_Vis: BioMAP Diversity Plus: 3C Assay for Morphology Visualization (AID 2283025; active means hit-call score of the fitted dose curve at least 0.9, where 1 is the maximum; inactive means score below 0.9;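 further: fitted both ways so gain or loss versus DMSO counts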); conditions: primary human endothelial cells (HUVEC)
How it was run: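 Human umbilical vein endothelial cell morphology was inspected by light microscopy 24 h after chemical dosing; scored bidirectionally relative to DMSO.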

[15] = read-out: Pselectin, SELP (gene 6403); test: BSK_4H_Pselectin: BioMAP Diversity Plus: 4H Assay for Pselectin Biomarker Activity (AID 2283026; active means hit-call score of the fitted dose curve at least 0.9, where 1 is the maximum; inactive means score below 0.9); conditions: primary human endothelial cells (HUVEC); actives raise or lower the signal
How it was run: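 Primary human umbilical vein endothelial cells were treated 24 h, and cell-surface P-selectin was then quantified by ELISA. Bidirectional fit versus DMSO; cytotoxicity checked in parallel cultures by SRB total-protein staining.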

[16] = BSK_BE3C_SRB: Viability Assessment in the BioMAP Diversity Plus: BE3C Assay (AID 2283028; active means hit-call score of the fitted dose curve at least 0.9, where 1 is the maximum; inactive means score below 0.9); conditions: primary human bronchial epithelial cells
How it was run: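 Cells (human bronchial epithelial, primary) are treated with chemicals, and after 24 h the parallel cultures are fixed in 10% TCA. These are then stained with 0.1% SRB and read at 560 nm. Gain or loss of signal is fitted relative to DMSO.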

[17] = read-out: Thrombomodulin, THBD (gene 7056); test: BSK_3C_Thrombomodulin: BioMAP Diversity Plus: 3C Assay for Thrombomodulin Biomarker Activity (AID 2283029; active means hit-call score of the fitted dose curve at least 0.9, where 1 is the maximum; inactive means score below 0.9); conditions: primary human endothelial cells (HUVEC); actives raise or lower the signal
How it was run: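 Human umbilical vein endothelial cells were exposed to chemicals for 24 h; cell-surface thrombomodulin quantified by ELISA, with bidirectional fitting against DMSO baseline.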

[18] = read-out: Urokinase-type plasminogen activator receptor (uPAR), PLAUR (gene 5329); test: BSK_4H_uPAR: BioMAP Diversity Plus: 4H Assay for Urokinase-type plasminogen activator receptor (uPAR) Biomarker Activity (AID 2283030; active means hit-call score of the fitted dose curve at least 0.9, where 1 is the maximum; inactive means score below 0.9); conditions: primary human endothelial cells (HUVEC); actives raise or lower the signal
How it was run: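 Cell-surface uPAR ELISA signal, measured 24 h after dosing human umbilical vein endothelial cells, was analyzed with bidirectional fitting relative to DMSO. Parallel SRB staining of total protein tracked overt cytotoxicity.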

Chain of E-selectin (Homo sapiens) (P16581 whole entry, looked up): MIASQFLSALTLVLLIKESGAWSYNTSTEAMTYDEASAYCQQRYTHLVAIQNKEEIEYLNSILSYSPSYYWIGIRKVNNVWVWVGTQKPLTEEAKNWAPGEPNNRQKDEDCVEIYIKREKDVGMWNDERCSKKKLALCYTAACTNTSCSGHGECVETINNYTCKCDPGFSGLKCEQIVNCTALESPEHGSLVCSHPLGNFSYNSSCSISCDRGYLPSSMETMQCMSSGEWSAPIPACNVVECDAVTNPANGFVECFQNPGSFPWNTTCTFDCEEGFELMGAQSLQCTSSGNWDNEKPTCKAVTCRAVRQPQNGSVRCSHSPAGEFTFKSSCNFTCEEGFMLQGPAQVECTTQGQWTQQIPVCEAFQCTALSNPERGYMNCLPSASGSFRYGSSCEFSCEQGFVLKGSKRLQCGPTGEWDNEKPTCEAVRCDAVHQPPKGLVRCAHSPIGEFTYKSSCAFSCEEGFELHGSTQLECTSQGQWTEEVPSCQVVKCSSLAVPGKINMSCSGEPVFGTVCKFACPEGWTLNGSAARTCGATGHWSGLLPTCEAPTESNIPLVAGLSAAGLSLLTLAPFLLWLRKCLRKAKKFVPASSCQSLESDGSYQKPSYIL

With O=C(O)CCCCCCCCCCCC(=O)O the outcome [1] was “inactive” and the outcome [2] was “inactive”.

In the case of NCc1ccco1, the outcome [1] is reported as “inactive”, the outcome [2] is reported as “inactive” and the outcome [3] is reported as “inactive”.

In the case of CC1CCC(C(C)C)C(O)C1 (stereo not given), the outcome [1] is reported as “inactive” and the outcome [2] is reported as “inactive”.

For CN(c1nccc(=O)[nH]1)C1CCN(c2nc3ccccc3n2Cc2ccc(F)cc2)CC1, the outcome [1] was “inactive”, the outcome [2] was “inactive” and the outcome [3] was “inactive”. For the same molecule, the outcome [4] was “inactive”, the outcome [5] was “inactive” and the outcome [6] was “inactive”. For the same molecule, the outcome [7] was “inactive”, the outcome [8] was “inactive” and the outcome [9] was “inactive”. The outcome [10] was “inactive”, the outcome [11] was “inactive” and the outcome [12] was “inactive”. For the same molecule, the AC50 [13] was 0.00777 µM (active), the outcome [14] was “inactive” and the AC50 [15] was 0.00777 µM (active). For the same molecule, the outcome [16] was “inactive”, the outcome [17] was “inactive” and the outcome [18] was “inactive”.

For CC=CC=CCOC(=O)C(C)C, the outcome [1] was “inactive”.

For OCCc1ccccc1, the outcome [1] was “inactive”, the outcome [2] was “inactive” and the outcome [3] was “inactive”. For the same molecule, the outcome [4] was “inactive”.

For CCOc1ccc(NC(=O)CC(C)=O)cc1, the outcome [1] was “inactive”.

In the case of CCCCCCOC(=O)C(C)C, the outcome [1] is reported as “inactive”.

For CC1=CC[C@@]23C[C@@H]1C(C)(C)[C@@H]2CC[C@H]3C, the outcome [1] was “inactive”, the outcome [2] was “inactive” and the AC50 [3] was 58.9 µM (active).

In the case of CCCCCCCCCC(=O)OC, the outcome [1] is reported as “inactive”.

In the case of OCCCCC(O)CO (stereo not given), the outcome [1] is reported as “inactive”.

For O=c1c(O)c(-c2ccc(O)cc2)oc2cc(O)cc(O)c12, the outcome [1] was “inactive”.

With CC(=O)OCCCc1ccccc1 the outcome [1] was “inactive” and the outcome [2] was “inactive”.

With CCCCCCC(O)CCCCCCCCCCC(=O)O (stereo not given) the outcome [1] was “inactive”, the outcome [2] was “inactive” and the AC50 [3] was 22.7 µM (active).

For Cc1ncc([N+](=O)[O-])n1CCO, the outcome [1] was “inactive”, the outcome [2] was “inactive” and the outcome [3] was “inactive”.

In the case of CC(C)(C)C1=CC(=O)C(C(C)(C)C)=CC1=O, the AC50 [1] is reported as 72 µM (active), the outcome [2] is reported as “inactive” and the AC50 [3] is reported as 13.7 µM (active). For the same molecule, the outcome [4] was “inactive” and the outcome [11] was “inactive”.

For O=C(O)c1ccc(O)cc1, the outcome [1] was “inactive”, the outcome [2] was “inactive” and the outcome [3] was “inactive”. The outcome [4] was “inactive”.

With CCCC(=O)OCCc1ccccc1 the outcome [1] was “inactive”.

With CCOc1ccc(NC(=O)CC(C)O)cc1 (stereo not given) the outcome [1] was “inactive”.

For C=CCCCCCCCCCC, the outcome [1] was “inactive”, the outcome [2] was “inactive” and the outcome [3] was “inactive”. For the same molecule, the outcome [4] was “inactive”.

In the case of COc1ccccc1[N+](=O)[O-], the outcome [1] is reported as “inactive” and the outcome [2] is reported as “inactive”.

In the case of CC(Oc1cc(Cl)ccc1Cl)C(=O)O (stereo not given), the outcome [1] is reported as “inactive”.

In the case of CC1(C)O[C@@H]2C[C@H]3[C@@H]4CCC5=CC(=O)C=C[C@]5(C)[C@@]4(F)[C@@H](O)C[C@]3(C)[C@]2(C(=O)CO)O1, the outcome [1] is reported as “inactive”, the outcome [2] is reported as “inactive” and the outcome [3] is reported as “inactive”. For the same molecule, the outcome [4] was “inactive” and the outcome [11] was “inactive”.

For COC(C)(C)CCO, the outcome [1] was “inactive”.

With CCCCCCCCCCCCCC(=O)OCC(O)CO (stereo not given) the outcome [1] was “inactive”, the outcome [2] was “inactive” and the outcome [3] was “inactive”. For the same molecule, the outcome [4] was “inactive” and the outcome [11] was “inactive”.

With C=Cc1ccncc1 the AC50 [1] was 60.2 µM (active), the outcome [2] was “inactive” and the outcome [3] was “inactive”. For the same molecule, the outcome [4] was “inactive” and the outcome [11] was “inactive”.
